FadD28 binding – inhibitors of FadD28 bisubstrate probe binding, primary screen, biochemical, fluorescence polarization, single point | Mycobacterium tuberculosis FadD28 fatty-acid-AMP ligase | 360,000 tested, 0.22% active | inhibition, % at 12.5 µM | AID 588549, 2011; in the data active = inhibition above about 8.5%, passing the limit was not always enough
Mtb FBA inh – Mtb FBA enzyme inhibitors, primary screen, biochemical, fluorescence, strain H37Rv; Fructose-bisphosphate aldolase (Mycobacterium tuberculosis (strain ATCC 25618 / H37Rv)), …; purified M. tuberculosis FBA, fluorescence read-out; inhibition, % at 1 µM; 360,000 tested, 2.3% active; in the data active = inhibition above about 27%;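 also: 0% = vehicle and 100% = reference inhibitor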
Target sequence (P9WQA3 whole entry, looked up): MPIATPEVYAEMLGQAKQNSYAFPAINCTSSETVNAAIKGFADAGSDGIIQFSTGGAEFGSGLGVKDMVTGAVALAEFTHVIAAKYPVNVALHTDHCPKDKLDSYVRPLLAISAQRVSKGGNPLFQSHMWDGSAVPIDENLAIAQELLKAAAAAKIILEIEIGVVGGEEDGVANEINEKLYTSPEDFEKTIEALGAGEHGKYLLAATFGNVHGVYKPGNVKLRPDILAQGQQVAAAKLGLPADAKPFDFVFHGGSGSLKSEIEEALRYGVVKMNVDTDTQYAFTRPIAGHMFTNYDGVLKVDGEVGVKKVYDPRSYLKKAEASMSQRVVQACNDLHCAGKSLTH
Mtb hypoxia inh – PubChem AID 1159583; fluorescence inhibition, % (test concentration not listed); M. tuberculosis hypoxia-regulated fluorescent reporter, fluorescence; 300,000 tested, 0.1% active; in the data active = fluorescence inhibition mostly above about 23%, no sharp cut-off; inactive = mostly below about 17%
Mtb BioA inh – M. tuberculosis BioA enzyme inhibitors, primary screen, biochemical, plate reader, single point, HTS; AID 602481, 2012; inhibition, % at 9.99 µM; 360,000 tested, 0.096% active; purified M. tuberculosis BioA enzyme; in the data active = inhibition above about 40%
GDH-TPI counter – GDH-TPI coupling enzyme inhibitors, primary screen, artefact control for M. tuberculosis FBA inhibitor project, biochemical, absorbance, full deck; GDH-TPI coupled enzyme counterscreen, NADH absorbance; inhibition, % at 4.8 µM; 360,000 tested, 1.2% active; AID 588335, 2011; in the data active = inhibition above about 30%;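 also: 0% = DMSO wells and 100% = wells lacking the enzyme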
An asterisk follows results filed as active; · = no result given; + = active, no number. Compounds with a hit are over-represented: about 2.9% of the library has one in this group of screens.

SMILES | FadD28 binding | Mtb FBA inh | Mtb hypoxia inh | Mtb BioA inh | GDH-TPI counter
CC(=O)c1cccc(NC(=O)/C(=C\c2cccnc2)NC(=O)c2ccccc2)c1 | -0.2 | -0.5 | -0.9 | 3.2 | 2.3
O=C(CSc1ccc(-c2nc3ccccc3[nH]2)cn1)Nc1ccc(S(=O)(=O)N2CCCC2)cc1 | 21.5* | 7.5 | · | · | 20.9
CC(=O)Oc1ccc2cc(-c3nc4ccccc4n3C)c(=O)oc2c1 | -2.4 | + | 1.3 | -2.7 | 29.8
C[C@H](CO)N1C[C@H](C)[C@H](CN(C)Cc2ccccc2)Oc2ccc(NC(=O)CCCN(C)C)cc2C1=O | · | · | · | -0.2 | ·
O=C(Cc1cccs1)NN=Cc1ccccn1 | · | · | 7.5 | · | ·
CC(C)(C)c1ccc(NC(=O)C(=O)C2C(=O)Nc3ccccc32)cc1 (stereo not given) | 27.4* | 3.1 | 1.5 | · | -0.9
CN1CCN(C(=O)C[C@@H]2CC[C@H]3[C@@H](COC[C@@H](O)CN3Cc3cccc(F)c3)O2)CC1 | · | · | · | 0.2 | ·
CN(C)CCCNC(=O)/C=C/c1ccc2c(c1)OCO2 | -4.9 | 7.6 | · | -0.1 | 21.0
CCC(=O)Nc1ccc(NC(=S)NC(=O)/C=C/c2ccco2)cc1 | -0.6 | -2.6 | -8.1 | 0.8 | 47.5*
O=C(C[C@H]1C[C@H]2c3cc(NC(=O)CC4CC4)ccc3O[C@H]2[C@@H](CO)O1)NCc1ccccn1 | · | · | · | -1.6 | ·
C[C@@H]1CN([C@@H](C)CO)C(=O)c2cccc(NS(=O)(=O)c3ccc(F)cc3)c2O[C@@H]1CN(C)C | · | · | · | -3.2 | ·
COc1ccc2c(c1)c(C(=O)N/N=C/c1cn(C)c3ccccc13)c(C)n2C | -1.3 | -2.6 | · | · | 36.6*
CCNC(=O)C[C@H]1CC[C@H](NC(=O)C2CCOCC2)[C@H](CO)O1 | · | · | · | 0.0 | ·
COc1ccc(-c2ccc(C#N)c(SCC(=O)NCc3ccco3)n2)cc1OC | -1.6 | + | -13.3 | -0.4 | 46.2*
O=C(COC(=O)C1CC2CCCC(C1)C2=O)Nc1ccc(F)c(Cl)c1 (stereo not given) | -3.2 | -3.0 | 22.0* | 4.1 | 5.7
N#Cc1nc(-c2cccs2)oc1NCc1ccco1 | 2.6 | + | -3.6 | 1.4 | 19.7
O=c1cc(-c2c(F)c(F)c(F)c(F)c2F)oc2ccccc12 | -2.1 | -0.4 | · | 0.6 | 0.7
COC(=O)C1C[C@]2(C(=O)O)c3ccccc3N(OOSc3ccccc3)C2N1C(=O)OC (stereo not given in full) | · | · | 10.5 | · | ·
COc1cccc(/C=N/Nc2ncnc3scc(-c4ccccc4)c23)c1OC | -5.9 | 5.4 | · | -1.7 | 41.1*
Cc1ccc(/C=N/NC(=O)c2nnn(-c3nonc3N)c2CN(C)c2ccccc2)s1 | -3.9 | -1.1 | · | 2.2 | 33.6*
Cc1cc(=O)n2[nH]c(C)c(-c3ccccc3)c2n1 | -2.4 | 14.5 | · | · | 3.4
O=C(C[C@H]1CC[C@H]2[C@@H](COC[C@H](O)CN2Cc2cc(F)ccc2F)O1)NCc1ccc(F)cc1 | · | · | · | -0.6 | ·
O=C(N=Nc1c(O)[nH]c2ccc(Br)cc12)c1ccco1 | -2.9 | -3.4 | · | -0.1 | 38.9*
O=[N+]([O-])c1ccc(-c2cn3c(n2)SCC3)cc1 | -0.4 | 1.4 | 6.8 | -2.5 | 36.5*
CC1(C)Nc2ccccc2C(=O)N1c1ccccc1 | 2.0 | 114.8* | 7.4 | -1.3 | 7.7
SMILES | FadD28 binding | Mtb FBA inh | Mtb hypoxia inh | Mtb BioA inh | GDH-TPI counter
Cc1noc(C)c1S(=O)(=O)Nc1ccc2c(c1)C(=O)N([C@H](C)CO)C[C@@H](C)[C@H](CN(C)Cc1ccc(Cl)c(Cl)c1)OCCCC[C@@H](C)O2 | · | · | · | -0.7 | ·
CCS(=O)(=O)Nc1ccc2c(c1)C(=O)N(C)C[C@@H](OC)[C@H](C)CN(C(=O)NC(C)C)[C@H](C)CO2 | · | · | · | -2.4 | ·
CCOC(=O)N1CCC(N2C(=O)c3ccccc3C2Nc2ccc3c(C)cc(=O)oc3c2)CC1 (stereo not given) | -1.3 | + | -0.3 | 23.2 | 20.2
CC1(C)CC(=O)C(C=Nc2ccc3c(c2)OCO3)=C(O)C1 | -1.6 | 1.1 | -8.4 | · | 54.2*
NC(=O)COc1ccc2cc(-c3ccccc3)c(=O)oc2c1 | -0.7 | + | 6.5 | 0.2 | 30.8*
N#C/C(=C/c1cccs1)c1nc2ccccc2[nH]1 | -2.9 | 3.8 | 11.2 | · | 19.2
COc1ccccc1-c1cnc2c(c1)C(=O)N([C@@H](C)CO)C[C@@H](C)[C@@H](CN(C)C(=O)CC1CC1)O2 | · | · | · | -3.4 | ·
COc1cc(/C=N/n2nnnc2Nc2ccccc2)cc(OC)c1OC | -7.9 | -2.0 | · | -0.7 | 33.7*
COc1cccc(/C=C(/C#N)c2nc3ccccc3[nH]2)c1OC(C)C(=O)O (stereo not given) | -2.4 | 3.4 | 10.1 | · | 19.1
CCC(=O)N1C[C@@H](C)[C@H](OC)CN(C)C(=O)c2ccc(NC(=O)C3CCCCC3)cc2OC[C@@H]1C | · | · | · | -1.1 | ·
Cc1cccn2c(=O)c3cc(C(=O)NC4CCCCCC4)sc3nc12 | -2.7 | 26.7 | -2.8 | -1.1 | 3.7
Oc1[nH]c2ccccc2c1/C=N/c1nccs1 | 1.1 | -1.8 | · | -0.1 | 31.1*
O=C(Nc1ccc2c(c1)OCO2)N[C@H]1CC[C@@H](CCNC(=O)C2CC2)O[C@H]1CO | · | · | · | 0.1 | ·
COc1cc(OC)cc(-c2c(-c3ccc(F)cc3)c3cc(-c4ccc(OC)nc4)ccc3n2C)c1 | -0.8 | 5.3 | 4.3 | -2.2 | 4.5
Oc1ccc(C=NNC(=S)Nc2ccccc2)nc1 | -1.0 | 8.8 | · | 0.1 | 54.0*
CO[C@H]1CN(C)C(=O)c2cc(NS(=O)(=O)c3ccc(C)cc3)ccc2OC[C@@H](C)N(C(=O)NC(C)C)C[C@H]1C | · | · | · | -0.4 | ·
COc1ccc(C=NNC(=O)COc2cccc3cccnc23)cc1OC | · | · | 5.1 | · | ·
CC(C)(C)c1ccc(OCc2cnc(Cl)s2)cc1 | -0.7 | 1.0 | 39.3* | · | 2.9
COCCCNC(=S)NCCNc1nc2c(C)c(C)ccc2cc1C#N | -3.5 | 19.6 | -8.1 | · | -5.0
COc1ccc(/C=N/N2C(=N)SCC2=O)cc1 | -3.7 | -0.1 | · | -1.6 | 48.8*
Cc1noc(C)c1COc1ccc(C(=O)N2CCCC(C(N)=O)C2)cc1 (stereo not given) | -1.0 | 0.4 | 0.3 | -0.3 | -10.3
CC(C)=CCn1c2ccc(NC(=O)Nc3ccc(N(C)C)cc3)cc2c(=O)n1C | -2.5 | 2.8 | · | 0.8 | 4.0
O=C(C[C@H]1C[C@@H]2c3cc(NC(=O)NC4CCCC4)ccc3O[C@@H]2[C@@H](CO)O1)NCc1ccccc1 | · | · | · | -2.0 | ·
C[C@@H]1CN([C@H](C)CO)S(=O)(=O)c2ccc(C3=CCCC3)cc2O[C@@H]1CN(C)C(=O)c1ccccn1 | · | · | · | -1.5 | ·
O=C(NCC1CCCO1)c1cc(-c2ccncc2)nc2ccccc12 (stereo not given) | -2.1 | 1.0 | -4.1 | · | -1.4

Compound activity (PubChem)
